CF NFkB inh: cystic fibrosis NF-kB activation inhibition. KKLEB NF-kB-GFP reporter, PAF-induced, GFP fluorescence overnight. inhibition, % at 5 µM. 360,000 tested, 0.86% active. AID 588850;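 active = at least 50% inhibition at 5 µM, scaled per plate between neutral and stimulator controls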;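 note: PAF is a Pseudomonas aeruginosa culture filtrate used as stimulus; plate controls were PAF-stimulated DMSO wells for no effect and unstimulated DMSO wells for full effect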
HIF-2a inh: blocks HIF-2a reporter activity. 786-0 RCC cells HIF-2a reporter, luciferase luminescence, overnight. inhibition, % at 18.8 µM. 360,000 tested, 0.72% active. AID 624352;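 active = inhibition of the luminescence signal of 40% or more relative to plate controls, in a single-dose primary screen at 18.75 µM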
Beta2AR agonist: human beta-2 adrenergic receptor agonism by FAP. P07550. Am2.2-beta2AR cells, FAP receptor internalization, flow cytometry. response, % (no concentration beside the values). 340,000 tested, 0.43% active. AID 504454;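 active = response above a set limit, near 3 SD of response in nonfluorescent compounds, cut at about 42% in these data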
Target sequence (P07550 whole entry, looked up): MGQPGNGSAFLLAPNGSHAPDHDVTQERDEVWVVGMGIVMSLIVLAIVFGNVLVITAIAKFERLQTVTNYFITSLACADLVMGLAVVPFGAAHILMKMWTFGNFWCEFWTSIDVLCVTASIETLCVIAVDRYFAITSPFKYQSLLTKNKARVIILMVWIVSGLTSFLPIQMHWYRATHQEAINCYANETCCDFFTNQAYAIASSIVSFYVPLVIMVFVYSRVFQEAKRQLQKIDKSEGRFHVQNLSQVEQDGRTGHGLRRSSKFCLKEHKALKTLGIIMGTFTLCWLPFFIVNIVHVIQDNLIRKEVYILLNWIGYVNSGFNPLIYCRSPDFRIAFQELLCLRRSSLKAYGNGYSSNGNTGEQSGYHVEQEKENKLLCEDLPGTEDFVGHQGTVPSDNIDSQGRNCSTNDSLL
KKLEB cytotox: CF airway cell cytotoxicity counter-screen; 360,000 tested, 0.36% active; KKLEB CF airway cells viability, ATPlite luminescence, overnight; active compounds read low; cells stimulated with P. aeruginosa culture filtrate; activity change (cytotoxicity), % at 5 µM;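 active = corrected activity change at or below -50% at 5 µM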
Peg3 prom inh: reduces Peg3 promoter-driven luciferase expression in HeLa. HeLa PEG-Prom luciferase reporter, luminescence, overnight. inhibition, % at 20 µM. 360,000 tested, 1.7% active. AID 588405;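 active = inhibition of at least 50% at 20 µM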
TRPM1 prom inh: reduces MITF-dependent TRPM1 promoter luciferase signal; inhibition, % at 12.5 µM; SK-MEL-5 TRPM1 promoter luciferase, 24 h; 330,000 tested, 0.83% active;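 active = mean inhibition across replicates of 60% or more, whatever share of single replicates reaches that level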
Numbers without * were called inactive. Rows were chosen to be rich in hits. Some 2.8% of all compounds tested hit in one or more screens of this group.

How did COc1cccc(NC(=O)COC(=O)c2c3c(nc4ccccc24)CCC(C)C3)c1 (stereo unspecified) do in these assays?
CF NFkB inh: -8; HIF-2a inh: -52; Beta2AR agonist: 14; KKLEB cytotox: 0; Peg3 prom inh: 71*; TRPM1 prom inh: 3

Results for COc1cc(/C=C2/CCCC(C(=O)C(F)(F)F)=C2O)ccc1O ?
CF NFkB inh: 19; HIF-2a inh: -2; Beta2AR agonist: 21; KKLEB cytotox: -4; Peg3 prom inh: -31; TRPM1 prom inh: 9

How did COc1ccc(C(O)c2ncc(-c3ccccc3C)[nH]2)cc1F (stereo unspecified) do in these assays?
CF NFkB inh: -51; HIF-2a inh: 10; KKLEB cytotox: 13; Peg3 prom inh: 6

Results for COc1cccc(CNc2nc3cc(-c4ccc(F)cc4)sc3c(=O)n2C)c1 ?
CF NFkB inh: -1; HIF-2a inh: -75; KKLEB cytotox: 0; Peg3 prom inh: -15

What do the screens show for `COc1ccc(-c2cc(C(=O)N3CCN(c4ncccn4)CC3)c3ccccc3n2)cc1`?
CF NFkB inh: -3; HIF-2a inh: -247; Beta2AR agonist: 22; KKLEB cytotox: -28; Peg3 prom inh: -67; TRPM1 prom inh: -51

What do the screens show for `CC(C)Oc1cc(F)ccc1-c1cc(C(=O)NCc2cccs2)[nH]n1`?
CF NFkB inh: -4; HIF-2a inh: 10; KKLEB cytotox: 1; Peg3 prom inh: 6

Results for O=C(NC(c1ccc(Cl)cc1)c1cc(Cl)c2cccnc2c1O)c1cccnc1 (stereo unspecified) ?
CF NFkB inh: -12; HIF-2a inh: 20; Beta2AR agonist: 17; KKLEB cytotox: -4; Peg3 prom inh: 66*; TRPM1 prom inh: 41

What do the screens show for `CC1CCN(CCCNC(=O)c2ccc3c(=O)n(Cc4ccc(Cl)cc4)c(=S)[nH]c3c2)CC1`?
CF NFkB inh: 15; HIF-2a inh: 14; Beta2AR agonist: 4; KKLEB cytotox: -13; Peg3 prom inh: 114*; TRPM1 prom inh: 26

Results for CCN1C(=O)CC(C(C)C)N(C2CCCC2)c2nc(Nc3ccc(C(=O)NC4CCN(C)CC4)cc3OC)ncc21 (stereo unspecified) ?
CF NFkB inh: -69; HIF-2a inh: 19; Beta2AR agonist: 34; KKLEB cytotox: -18; Peg3 prom inh: 66*; TRPM1 prom inh: 84*

How did O=C(CCl)NC1(C(=O)O)CCCC1 do in these assays?
CF NFkB inh: -20; HIF-2a inh: -9; KKLEB cytotox: 3; Peg3 prom inh: -4

Results for CCCCNc1c(-c2ccc(SC(C)CC)c(OC)c2)nc2ccc(Cl)cn12 (stereo unspecified) ?
CF NFkB inh: 26; HIF-2a inh: -152; Beta2AR agonist: 52*; KKLEB cytotox: -6; Peg3 prom inh: -61; TRPM1 prom inh: -25

Results for C[C@@H]1CN([C@H](C)CO)C(=O)c2c(c3ccccc3n2C)-c2ccccc2CO[C@H]1CN(C)Cc1ccc(C(F)(F)F)cc1 ?
CF NFkB inh: 10; HIF-2a inh: -69; KKLEB cytotox: -8; Peg3 prom inh: 59*

Results for CCOc1cc2c(c3c1C(c1ccccc1)N(S(=O)(=O)c1ccc(C)cc1)C3)C(=O)C=CC2=O (stereo unspecified) ?
CF NFkB inh: 56*; HIF-2a inh: 68*; KKLEB cytotox: -67*; Peg3 prom inh: 101*

What do the screens show for `CC[C@]12c3[nH]c4ccc(OC)cc4c3CCN1C(=O)C(CC(=O)NC/C=C(\C)CCC=C(C)C)C[C@@H]2C(=O)N1CCN(C(=O)C2CC2)CC1` (stereo partly specified)?
CF NFkB inh: 14; HIF-2a inh: 4; Beta2AR agonist: -3; KKLEB cytotox: 3; Peg3 prom inh: 9; TRPM1 prom inh: -2

Results for CC(C)N=c1cc2n(-c3ccc(Cl)cc3)c3ccccc3nc-2cc1Nc1ccc(Cl)cc1 ?
CF NFkB inh: 92*; HIF-2a inh: -47; Beta2AR agonist: 33; KKLEB cytotox: -18; Peg3 prom inh: 101*; TRPM1 prom inh: 74*

What do the screens show for `Cc1cc(Nc2nc3ccccc3[nH]c2=O)n(-c2ccccc2)n1`?
CF NFkB inh: -20; HIF-2a inh: -8; Beta2AR agonist: 17; KKLEB cytotox: 11; Peg3 prom inh: 16; TRPM1 prom inh: 11

What do the screens show for `C[C@H](NC(=O)c1[nH]cnc1C(=O)Nc1ccc(CNC(=O)OC(C)(C)C)cc1)C(=O)OCc1ccccc1`?
CF NFkB inh: 1; HIF-2a inh: 3; Beta2AR agonist: 48*; KKLEB cytotox: 20; Peg3 prom inh: 97*; TRPM1 prom inh: -1

How did Cc1cc(NC(=O)C2COc3ccccc3O2)no1 (stereo unspecified) do in these assays?
CF NFkB inh: -15; HIF-2a inh: -176; Beta2AR agonist: 6; KKLEB cytotox: 1; Peg3 prom inh: -162

What do the screens show for `Oc1ccc(C[C@H]2CNC(=S)N2CC2CCCN2C[C@H](Cc2ccccc2)N2C[C@H](Cc3ccc(O)cc3)N(CCc3ccccc3)C2=S)cc1` (stereo partly specified)?
CF NFkB inh: 41; HIF-2a inh: -47; Beta2AR agonist: 20; KKLEB cytotox: -2; Peg3 prom inh: 68*; TRPM1 prom inh: 24

Results for Cc1ccc(-c2csc3nc4c5ccccc5c(NCCCN(C)C)nn4c(=O)c23)cc1 ?
CF NFkB inh: 11; HIF-2a inh: -8; Beta2AR agonist: 25; KKLEB cytotox: -60*; Peg3 prom inh: 109*; TRPM1 prom inh: 85*

Results for CCOc1ccc(-c2[nH]ncc2-c2ccc(OC)c(OC)c2)c(O)c1 ?
CF NFkB inh: 27; HIF-2a inh: 28; Beta2AR agonist: -5; KKLEB cytotox: -3; Peg3 prom inh: 41; TRPM1 prom inh: -3

What do the screens show for `Cc1ccc(C(=O)Nc2nnc(NC(=S)Nc3ccccc3)s2)cc1`?
CF NFkB inh: 65*; HIF-2a inh: -123; Beta2AR agonist: 11; KKLEB cytotox: -2; Peg3 prom inh: -77; TRPM1 prom inh: -47

Results for C[C@]12CCC3C(CC[C@H]4CCCC[C@]34C)C1CC[C@@]2(O)CNCCO (stereo partly specified) ?
CF NFkB inh: 12; HIF-2a inh: 13; Beta2AR agonist: 28; KKLEB cytotox: 3; Peg3 prom inh: 91*; TRPM1 prom inh: -29

How did C[C@@H]1CN([C@@H](C)CO)C(=O)c2cc(N(C)C)ccc2O[C@@H](C)CCCCO[C@@H]1CN(C)S(=O)(=O)c1cccs1 do in these assays?
CF NFkB inh: -2; HIF-2a inh: 10; KKLEB cytotox: -6; Peg3 prom inh: 1

What do the screens show for `O=C(OCc1ccccc1)N1CCC2CC1c1ccc(N3CCNCC3)cc12` (stereo unspecified)?
CF NFkB inh: 10; HIF-2a inh: -202; KKLEB cytotox: 2; Peg3 prom inh: -262

Results for CC(C)(C)CC(=O)NC(=S)NCc1ccccc1 ?
CF NFkB inh: 11; HIF-2a inh: 2; Beta2AR agonist: -6; KKLEB cytotox: -10; Peg3 prom inh: 4; TRPM1 prom inh: 10

How did Cc1c(C(=O)N/N=C/c2cccnc2)sc(=S)n1C do in these assays?
CF NFkB inh: -23; HIF-2a inh: 2; Beta2AR agonist: 42*; KKLEB cytotox: -5; Peg3 prom inh: 15; TRPM1 prom inh: -5

What do the screens show for `CC(=O)Nc1ccc(CNc2nc3cc(-c4ccccc4C)sc3c(=O)n2C)cc1`?
CF NFkB inh: -3; HIF-2a inh: -123; KKLEB cytotox: -3; Peg3 prom inh: -13

How did CCc1cc2c(-c3ccccc3)cc(=O)oc2cc1OC(C)C(=O)O (stereo unspecified) do in these assays?
CF NFkB inh: 3; HIF-2a inh: 13; Beta2AR agonist: 6; KKLEB cytotox: 6; Peg3 prom inh: -2

What do the screens show for `Cc1[nH][nH]c(=O)c1C(c1c(C)[nH][nH]c1=O)c1cn(Cc2ccccc2Cl)c2ccccc12`?
CF NFkB inh: 68*; HIF-2a inh: 14; Beta2AR agonist: 30; KKLEB cytotox: -37; Peg3 prom inh: 56*; TRPM1 prom inh: 28

Screening results (PubChem BioAssay)
